Reference: PubChem BioAssay AID1347417 (National Center for Advancing Translational Sciences (NCATS), 2020)
In all, about 120,000 compounds went through this assay and about 5,300 (4.4%) were called active. Entries that show only a call come without a potency. About 22% were inconclusive and are not listed. The call rests on the fitted dose curve; in most records, active means well fitted inhibition curve with a large enough effect; inconclusive means small, poorly fitted or top-dose-only effect; inactive means no such curve, though single readings can be large or run the other way. For the sample, actives were picked, then their nearest neighbours and some compounds at random.

assay: qHTS Primary assay for Inhibitors of Plasmodium falciparum Dd2 growth in vitro; further: nearly all actives have a fitted effect of over 65% in size; conditions: P. falciparum Dd2 growth, SYBR Green, 72 h; series mostly up to 28.9 µM
In short: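 Infected erythrocytes (Dd2, 0.3% parasitemia, 2.5% hematocrit final) are added to compound in RPMI-1640/Albumax II medium, grown 72 h at 37C in low oxygen, then lysed with saponin/Triton-X containing SYBR Green and read by fluorescence.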
Potency means the concentration at half of the fitted maximal effect.

Row | SMILES | Potency
1 | COC(=O)N1CCC2(CC1)C(=NC1CCCC1)NC(=O)N2c1cc(F)cc(F)c1 | inactive
2 | O=C(NCc1ccc(F)cc1)N1CCCC(Cc2noc(-c3ccncc3)n2)C1 (stereo unspecified) | inactive
3 | Cc1ccc(CN2CCCC23Cc2ccccc2CNC3=O)cc1C (stereo unspecified) | inactive
4 | Cc1ccc(C(=O)N2CCc3cc(CNC(=O)c4ccc(Br)cc4)ccc32)cc1 | inactive
5 | O=C(c1ccccc1-n1cccn1)N1CCc2c(nc[nH]c2=O)C1 | inactive
6 | CCCC(=O)N1CCC(N2C(=O)C(O)C23CCCCC3)CC1 (stereo unspecified) | inactive
7 | CCc1noc([C@@H]2CC(F)(F)CN2C(=O)c2cocn2)n1 | inactive
8 | O=C(NCc1ccccc1)c1cnc2n1CCN(Cc1c[nH]c3ccccc13)CC2 | inactive
9 | Cc1ccc2nc3n(c2c1)[C@@H](CNC(=O)c1ccc(C#N)cc1)COC3 | inactive
10 | COCCN1C(=O)c2ccccc2C(C(=O)NC2CCCCCC2)C12CCCCC2 (stereo unspecified) | inactive
11 | CC(C)CN1CCN(C2CCOC3(CCN(S(=O)(=O)c4cccs4)CC3)C2)CC1 (stereo unspecified) | inactive
12 | O=C(Cn1nc2c(cc1=O)CCCC2)NC1CCN(C(=O)c2cc3ccccc3[nH]2)CC1 | inactive
13 | CCOC(=O)c1ccc(NC(=O)Cn2nc3c(cc2=O)CN(C(C)=O)CC3)cc1 | inactive
14 | CN1CC2(CCN(Cc3cn[nH]c3-c3ccccc3)CC2)CC1C(=O)N1CCOCC1 (stereo unspecified) | inactive
15 | COc1ccc(-c2nc(C)nc3c2CN([S+](=O)([O-])c2onc(C)c2C)CC3)cc1 | inactive
16 | COc1ccc(-c2noc(-c3cccn3CC(=O)Nc3ccccc3)n2)cc1F | 1.58 µM (active)
17 | CN(C)C[C@@H]1CN(C(=O)c2ccc3c(c2)OCC(=O)N3)C[C@@H]1CO | inactive
18 | CCOC(=O)C1CCN(C(=O)CSc2c3c(nc4ccc(Cl)cc24)CCCC3)CC1 | 14.1 µM (active)
19 | CC(Cn1cncn1)Nc1nc(-c2ccncc2)nc2c1cnn2C (stereo unspecified) | inactive
20 | O=C(NCc1cc(F)cc(F)c1)c1noc(-c2ccc3c(c2)OCO3)n1 | inactive
21 | COc1cccc(C(=O)N2CCC(N3CCCCCC3=O)CC2)c1 | inactive
22 | COc1ccc(C(=O)N2CCc3nc(C(C)C)nc(-c4ccc(Cl)cc4)c3CC2)cc1 | 11.2 µM (active)
23 | CCc1nc2c(c(-c3ccc(Cl)cc3)n1)CCN([S+](=O)([O-])c1cccs1)CC2 | 12.6 µM (active)
24 | CCN(CCCNC(=O)c1cc2c(=O)n(CC)c3ccccc3c2s1)Cc1ccccc1 | 4.47 µM (active)
25 | COc1ccc(CCC(=O)N2CCC(Cc3nncn3C(C)C)C2)cc1 (stereo unspecified) | inactive
26 | CC(=O)N1CCCC(c2nn(-c3ccccc3)c(=O)[nH]2)C1 (stereo unspecified) | inactive
